Each sequence was assayed on PPARg:RXRa 270nM:90nM, anti-RXR (NR concentration 270 nM, RXRa partner concentration 90 nM) (assay: PBM binding z-score (relative to random genomic background probes); higher = stronger binding; sequences stand for … in GC…GCGATTGACAGCGTAGAATGAAGG).
How it was run: (§1)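 Probes were double-stranded and carried 34-nt variable regions with direct-repeat seeds, single-nucleotide variants, half-site ablations and random human genomic background sequences, printed on custom Agilent 4×180K protein-binding microarrays. Arrays were incubated 1 h with ligand-free nuclear receptor dimers in PBS pH 7.4, 2% milk, 0.02% Triton X-100, 1 mM DTT, 0.2 mg/mL BSA and 0.4 mg/ml salmon testes DNA. Antibodies against each partner (one per run) detected binding, and scanned fluorescence was regression-normalized. Binding z-scores use the random background probes as reference.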
TCGACTAGGTTACGGGGGCATTCAGGGATGAAGA was tested, and the PBM binding z-score was 5.97.
In the case of CTATGTAGGTTAAGGGGGACATTCAGTTTGAAAG, the PBM binding z-score is reported as 8.59.
Work on CCGAGTAGGTTAGGAGGGGGCATTCAGTGCGAAT yielded a PBM binding z-score of 2.65.
With CTGTGTAGGTTAAGGGGGTCATTCAGTTTGAAAG the PBM binding z-score was 6.47.
CTATGTAGGTTAAGGGGGTCACTCAGTTTGAAAG gave a PBM binding z-score of 7.98.
Work on TCGAGTAGGTTAAGGGGGCATTCAGGGATGAAGA yielded a PBM binding z-score of 5.78.
With TCGAGTTGGTTACGGGGGCATTCAGGGATGAAGA the PBM binding z-score was 2.84.
TCGAGTAGTTTACGGGGGCATTCAGGGATGAAGA gave a PBM binding z-score of 2.83.
With TCGAGTAGGTTACGGGGGCATGCAGGGATGAAGA the PBM binding z-score was 5.69.
CCGAGTAGGGTACGAGGGGGCATTCAGTGCGAAT gave a PBM binding z-score of 1.58.
Sequence CCGAGTAGGTTACGAGGGGGAATTCAGTGCGAAT has a PBM binding z-score of 2.55.
CCGAGTAGGTTACAAGGGGGCATTCAGTGCGAAT showed a PBM binding z-score of 3.68.
Work on CTATGTAGGTTAAGGGGATCATTCAGTTTGAAAG yielded a PBM binding z-score of 5.5.
Sequence TCGAGTAGGTTACGGGCGCATTCAGGGATGAAGA has a PBM binding z-score of 1.62.
Sequence TCGAGTAGGTTACGGGGGCATTTAGGGATGAAGA has a PBM binding z-score of 5.65.
CTATGTAGGTTTAGGGGGTCATTCAGTTTGAAAG was tested, and the PBM binding z-score was 5.15.
Sequence TCGAGTAGGTTACGGGGGCATTCCGGGATGAAGA has a PBM binding z-score of 5.67.
TCGAGTAGGTTACCGGGGCATTCAGGGATGAAGA gave a PBM binding z-score of 2.86.
Sequence TCGAGTAGGTGACGGGGGCATTCAGGGATGAAGA has a PBM binding z-score of 5.26.
With CCGAGTAGGTTACGAGGTGGCATTCAGTGCGAAT the PBM binding z-score was 2.03.
With CTATGTAGGGTAAGGGGGTCATTCAGTTTGAAAG the PBM binding z-score was 7.52.
Work on CTATGTAGGTTCAGGGGGTCATTCAGTTTGAAAG yielded a PBM binding z-score of 6.22.
Sequence CCGAGTAGTTTACGAGGGGGCATTCAGTGCGAAT has a PBM binding z-score of 1.08.
In the case of CCGAGTAGGTTACGAGGGTGCATTCAGTGCGAAT, the PBM binding z-score is reported as 1.92.
Work on TCGAGTAGGTTACGGGGGCATTCAAGGATGAAGA yielded a PBM binding z-score of 5.8.
Sequence CTATGTACGTTAAGGGGGTCATTCAGTTTGAAAG has a PBM binding z-score of 5.19.
Work on TCGAGTAGGTTACGGGGGCTTTCAGGGATGAAGA yielded a PBM binding z-score of 3.94.
Work on CCGAGTAGGTTACGAGGGGGCATTCTGTGCGAAT yielded a PBM binding z-score of 3.46.
TCGCGTAGGTTACGGGGGCATTCAGGGATGAAGA showed a PBM binding z-score of 4.92.
TCGAGTAGGTTACGGGGGCATTCATGGATGAAGA gave a PBM binding z-score of 5.78.
CTATGTAGGTTAAGGGGGTCATTCACTTTGAAAG was tested, and the PBM binding z-score was 8.03.
CCGAGTATGTTACGAGGGGGCATTCAGTGCGAAT gave a PBM binding z-score of 1.45.
Sequence CTATGTAGGTTAAGGGCGTCATTCAGTTTGAAAG has a PBM binding z-score of 5.64.
CCGAGTAGGTTACGAGGGGGCAGTCAGTGCGAAT was tested, and the PBM binding z-score was 3.18.
CTATGTCGGTTAAGGGGGTCATTCAGTTTGAAAG showed a PBM binding z-score of 6.26.
With TCGAGTAGGTTAGGGGGGCATTCAGGGATGAAGA the PBM binding z-score was 4.97.
CTTTGTAGGTTAAGGGGGTCATTCAGTTTGAAAG gave a PBM binding z-score of 7.59.
With TCGAGTAGGTTACGAGGGCATTCAGGGATGAAGA the PBM binding z-score was 3.11.
Work on TCGAGTAGGTTACGGAGGCATTCAGGGATGAAGA yielded a PBM binding z-score of 1.81.

Each sequence was assayed on PPARg:RXRa 30nM:10nM, anti-RXR (NR concentration 30 nM, RXRa partner concentration 10 nM) in the same assay as above.
How it was run: as §1
With TCGACTAGGTTACGGGGGCATTCAGGGATGAAGA the PBM binding z-score was 4.68.
For CTATGTAGGTTAAGGGGGACATTCAGTTTGAAAG, the PBM binding z-score was 7.64.
Sequence CCGAGTAGGTTAGGAGGGGGCATTCAGTGCGAAT has a PBM binding z-score of 1.44.
CTGTGTAGGTTAAGGGGGTCATTCAGTTTGAAAG gave a PBM binding z-score of 4.23.
CTATGTAGGTTAAGGGGGTCACTCAGTTTGAAAG gave a PBM binding z-score of 6.23.
Work on TCGAGTAGGTTAAGGGGGCATTCAGGGATGAAGA yielded a PBM binding z-score of 3.91.
TCGAGTTGGTTACGGGGGCATTCAGGGATGAAGA showed a PBM binding z-score of 2.24.
Sequence TCGAGTAGTTTACGGGGGCATTCAGGGATGAAGA has a PBM binding z-score of 2.71.
TCGAGTAGGTTACGGGGGCATGCAGGGATGAAGA gave a PBM binding z-score of 3.6.
CCGAGTAGGGTACGAGGGGGCATTCAGTGCGAAT showed a PBM binding z-score of 0.0374.
Work on CCGAGTAGGTTACGAGGGGGAATTCAGTGCGAAT yielded a PBM binding z-score of 0.623.
Work on CCGAGTAGGTTACAAGGGGGCATTCAGTGCGAAT yielded a PBM binding z-score of 0.773.
CTATGTAGGTTAAGGGGATCATTCAGTTTGAAAG gave a PBM binding z-score of 3.3.
For TCGAGTAGGTTACGGGCGCATTCAGGGATGAAGA, the PBM binding z-score was 1.11.
TCGAGTAGGTTACGGGGGCATTTAGGGATGAAGA gave a PBM binding z-score of 2.96.
CTATGTAGGTTTAGGGGGTCATTCAGTTTGAAAG gave a PBM binding z-score of 2.66.
In the case of TCGAGTAGGTTACGGGGGCATTCCGGGATGAAGA, the PBM binding z-score is reported as 2.85.
TCGAGTAGGTTACCGGGGCATTCAGGGATGAAGA was tested, and the PBM binding z-score was 1.46.
TCGAGTAGGTGACGGGGGCATTCAGGGATGAAGA showed a PBM binding z-score of 3.32.
Sequence CCGAGTAGGTTACGAGGTGGCATTCAGTGCGAAT has a PBM binding z-score of 0.157.
For CTATGTAGGGTAAGGGGGTCATTCAGTTTGAAAG, the PBM binding z-score was 5.
In the case of CTATGTAGGTTCAGGGGGTCATTCAGTTTGAAAG, the PBM binding z-score is reported as 3.18.
With CCGAGTAGTTTACGAGGGGGCATTCAGTGCGAAT the PBM binding z-score was 0.469.
CCGAGTAGGTTACGAGGGTGCATTCAGTGCGAAT was tested, and the PBM binding z-score was 0.234.
Sequence TCGAGTAGGTTACGGGGGCATTCAAGGATGAAGA has a PBM binding z-score of 3.65.
Sequence CTATGTACGTTAAGGGGGTCATTCAGTTTGAAAG has a PBM binding z-score of 3.25.
TCGAGTAGGTTACGGGGGCTTTCAGGGATGAAGA showed a PBM binding z-score of 2.05.
For CCGAGTAGGTTACGAGGGGGCATTCTGTGCGAAT, the PBM binding z-score was 0.457.
With TCGCGTAGGTTACGGGGGCATTCAGGGATGAAGA the PBM binding z-score was 3.28.
With TCGAGTAGGTTACGGGGGCATTCATGGATGAAGA the PBM binding z-score was 3.34.
In the case of CTATGTAGGTTAAGGGGGTCATTCACTTTGAAAG, the PBM binding z-score is reported as 5.89.
CCGAGTATGTTACGAGGGGGCATTCAGTGCGAAT showed a PBM binding z-score of 0.332.
CTATGTAGGTTAAGGGCGTCATTCAGTTTGAAAG gave a PBM binding z-score of 3.36.
In the case of CCGAGTAGGTTACGAGGGGGCAGTCAGTGCGAAT, the PBM binding z-score is reported as 0.853.
Sequence CTATGTCGGTTAAGGGGGTCATTCAGTTTGAAAG has a PBM binding z-score of 3.98.
With TCGAGTAGGTTAGGGGGGCATTCAGGGATGAAGA the PBM binding z-score was 3.63.
For CTTTGTAGGTTAAGGGGGTCATTCAGTTTGAAAG, the PBM binding z-score was 5.64.
For TCGAGTAGGTTACGAGGGCATTCAGGGATGAAGA, the PBM binding z-score was 1.61.
Work on TCGAGTAGGTTACGGAGGCATTCAGGGATGAAGA yielded a PBM binding z-score of 1.08.
